In this test the target is Sphingosine 1-phosphate receptor 4 (Homo sapiens) (UniProt O95977). Nature of the test: activators of human S1P4 signalling – cell-based, high throughput, confirmation (AID 1523).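 Also: 0% = vehicle and 100% = full reference agonist response.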 The settings on record: S1P4 agonist cell-based reporter assay; at 4.98 µM; active compounds read high. (A reporter such as luciferase makes a cellular process visible.)

This is one part of the list. A number with no mark means an inactive call. Rule as the data show it: active = activation above about 12%; inactive = the rest.

One compound from PubChem BioAssay AID1523 (The Scripps Research Institute Molecular Screening Center, 2009) can be followed below.

Chain of Sphingosine 1-phosphate receptor 4 (Homo sapiens) (O95977 whole entry, looked up): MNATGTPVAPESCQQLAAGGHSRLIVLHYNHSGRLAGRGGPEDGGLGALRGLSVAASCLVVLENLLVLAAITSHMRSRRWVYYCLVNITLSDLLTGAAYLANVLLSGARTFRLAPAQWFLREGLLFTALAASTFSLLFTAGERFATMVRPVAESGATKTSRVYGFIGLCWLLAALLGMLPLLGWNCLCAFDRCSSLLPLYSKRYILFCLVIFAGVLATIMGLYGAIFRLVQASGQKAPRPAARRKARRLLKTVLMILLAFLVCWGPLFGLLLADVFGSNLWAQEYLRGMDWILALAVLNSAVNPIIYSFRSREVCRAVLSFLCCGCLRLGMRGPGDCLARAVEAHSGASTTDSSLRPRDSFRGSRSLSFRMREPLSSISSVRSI

As for `CC(C)N(CC#CCC1(O)c2ccccc2-c2ccccc21)C(C)C`, the activation was -2.04%.
